IL-1B inflam inh: inflammasome signaling inhibition, IL-1 beta readout; THP-1 LPS/ATP IL-1B secretion, AlphaLISA, 16 h; active compounds read low; hit rate 4.7% among 360,000; activity change, % at 57.5 µM; AID 743279; in the data active = activity change below about -50%; inconclusive = mostly about -30% to -49%
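Secreted IL-1B measured by AlphaLISA bead assay after 16 h compound exposure of THP-1 cells; compounds (final up to 57.5 uM) added 1 h before LPS (250 ng/mL) and ATP (1.25 mM) stimulation; lower signal means less secretion.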
DT40 TDP1 no CPT: qHTS for Inhibitors of human tyrosyl-DNA phosphodiesterase 1 (TDP1): qHTS in cells in absence of CPT; DT40 Tdp1-/- hTDP1 cells, no CPT, ATP luminescence, 48 h; Potency, µM (titrated, usually from 46.2 µM), inactives show top-dose activity change, negative = growth inhibition, most hits filed as inhibitors; hit rate 15% among 420,000; AID 686978, 2013; note: potency is the fitted concentration of half-maximal effect; nearly all actives have a fitted effect of over 55% in size
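Growth kinetics read by CellTiter-Glo luminescence after ≥48 hr at 37 °C. Cells: DT40 Tdp1-/- stably carrying human TDP1, 400 per well, compound exposure in the absence of CPT (DMSO vehicle).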
HT1080 IDH1KD tx: HT-1080 IDH1 knockdown cell toxicity (counter line). HT-1080 IDH1 knockdown viability, ATP luminescence, 48 h. Potency, µM (highest dose often 46.1 µM), for inactives: top-dose activity, negative = toxicity, hits mostly cytotoxic. hit rate 2% among 360,000;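 note: potency is the fitted concentration of half-maximal effect; 0% = DMSO wells and -100% = cell-free medium wells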
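Viability of IDH1-knockdown HT-1080 fibrosarcoma cells was assessed by CellTiter-Glo after 48 h at 37 °C with titrated compound; concentration-effect curves were classified by fit quality and response size.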
HT1080-NT tox: kills 2HG-producing HT-1080-NT fibrosarcoma cells | HT-1080-NT fibrosarcoma viability, CellTiter-Glo ATP luminescence, 48 h | Potency, µM (doses to about 46.1 µM), without a hit: top-dose activity, negative = less viability, usual class: cytotoxic | hit rate 1.6% among 360,000 | AID 686970;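 note: NT is the 2HG producing partner of a matched IDH1 knockdown line; potency is the fitted concentration of half-maximal effect; 0% = DMSO-treated cells and -100% = media-only wells without cells; nearly all actives have a fitted effect of over 55% in size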
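HT-1080-NT; 750 cells/well; 5% FBS RPMI; 48 h compound, 37 degrees C; CellTiter-Glo luminescence; curve fitting and curve-class assignment.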
12-LOX inh: blocks human arachidonate 12S-lipoxygenase; P18054; purified 12hLO, xylenol orange hydroperoxide absorbance; Potency, µM (series often up to 108 µM), without a hit: at the top dose activity change, negative = inhibition, most hits filed as inhibitors; hit rate 1.1% among 580,000; AID 1671190; note: potency is the fitted concentration of half-maximal effect
Target sequence (P18054 whole entry, looked up): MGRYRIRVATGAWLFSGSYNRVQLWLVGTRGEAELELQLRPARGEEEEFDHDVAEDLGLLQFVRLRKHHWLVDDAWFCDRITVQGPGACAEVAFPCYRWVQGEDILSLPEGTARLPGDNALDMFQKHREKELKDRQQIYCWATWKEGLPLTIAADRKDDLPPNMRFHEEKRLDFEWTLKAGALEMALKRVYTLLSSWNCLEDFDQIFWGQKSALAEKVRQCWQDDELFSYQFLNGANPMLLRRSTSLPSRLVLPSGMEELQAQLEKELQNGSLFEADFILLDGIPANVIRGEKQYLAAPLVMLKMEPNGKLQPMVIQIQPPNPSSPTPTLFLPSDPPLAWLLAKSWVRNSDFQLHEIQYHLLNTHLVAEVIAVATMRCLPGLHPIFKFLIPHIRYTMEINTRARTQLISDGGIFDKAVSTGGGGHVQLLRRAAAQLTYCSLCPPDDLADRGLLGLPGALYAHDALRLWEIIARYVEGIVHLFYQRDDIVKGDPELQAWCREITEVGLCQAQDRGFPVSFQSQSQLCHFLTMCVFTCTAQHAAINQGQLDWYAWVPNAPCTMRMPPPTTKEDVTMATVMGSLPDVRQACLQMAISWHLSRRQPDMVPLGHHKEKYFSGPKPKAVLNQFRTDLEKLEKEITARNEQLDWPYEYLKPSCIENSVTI
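Purified human 12hLO (150 nM final) in 25 mM Hepes, 0.01% Triton X-100, pH 7.0 was preincubated 15 min at room temperature with compound. Then 40 uM arachidonic acid was added, 30 min. Hydroperoxide was read by Fe-XO absorbance ratio 573/405 nm.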
DT40 TDP1 CPT: growth inhibition of DT40 Tdp1-/-;hTDP1 cells with camptothecin (screen for TDP1 inhibitors). chicken DT40 Tdp1-/-;hTDP1 cells + 20 nM CPT, ATP luminescence, 48 h. Potency, µM (top dose mostly 46.2 µM), inactives show at the top dose activity change, negative = growth inhibition, hits mostly inhibitors. hit rate 12% among 420,000. AID 686979; note: potency is the fitted concentration of half-maximal effect; nearly all actives have a fitted effect of over 55% in size
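Chicken DT40 Tdp1-/- cells stably complemented with human TDP1 were seeded at 400 cells/well in medium containing 20 nM camptothecin, exposed to pin-transferred compounds, and grown at 37 °C for at least 48 hr. Viability was read as ATP luminescence.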
An asterisk follows results filed as active; ! = not confirmed by another sample; [ ] = another dose, or the depositor's remark. The sample as a whole holds a higher share of hits than the screen did. Unless noted, calls come from the whole dose curve; as a rule, active = well fitted curve in the direction sought with a large enough effect; inconclusive = small, poorly fitted or top-dose-only effect, or another doubt; inactive = no such curve, though single readings can be large; an effect the other way counts as inactive or inconclusive. Unless noted, % is set by controls: 0 for no effect and ±100 for the full control effect.

`Cc1cc(Cl)ccc1NC(=S)NC1CCCC1` gave IL-1B inflam inh -9, DT40 TDP1 no CPT 21µM*, HT1080 IDH1KD tx 5%, HT1080-NT tox 5%, 12-LOX inh inconclusive and DT40 TDP1 CPT inconclusive.
Screening C#CCN(C[C@H]1[C@H](OC(=O)NCc2ccccc2F)[C@H](OC(=O)NCc2ccccc2F)C[C@@H](C(=O)OC)[C@H]1C(=O)OC)S(=O)(=O)c1ccc(C)cc1 returned IL-1B inflam inh -18, DT40 TDP1 no CPT 6.5µM*, HT1080 IDH1KD tx -4%, HT1080-NT tox -2%, 12-LOX inh -4% and DT40 TDP1 CPT 4.6µM*.
For CN(C(=O)C1CC1)C1CCCc2ccccc21 (stereo not drawn) the results were 12-LOX inh 115%[176 µM].
`C=CCn1c(-c2cccn(Cc3ccc(Cl)cc3Cl)c2=O)n[nH]c1=S` gave IL-1B inflam inh 8, DT40 TDP1 no CPT -8%, HT1080 IDH1KD tx inconclusive, HT1080-NT tox inconclusive, 12-LOX inh 45µM* and DT40 TDP1 CPT -27%.
For COc1ccc(N(CC(=O)N2CCN(c3ccccc3F)CC2)S(=O)(=O)c2c(C)noc2C)cc1 the results were IL-1B inflam inh -9, DT40 TDP1 no CPT inconclusive, HT1080 IDH1KD tx 6%, HT1080-NT tox 0%, 12-LOX inh -5% and DT40 TDP1 CPT inconclusive.
Screening COc1ccc(-c2cc(=O)oc3c4c(ccc23)OCN(Cc2ccccc2)C4)cc1 returned DT40 TDP1 no CPT inconclusive, 12-LOX inh -19% and DT40 TDP1 CPT 18µM*.
`O=C1/C(=C/c2cccc(Br)c2)SC(=S)N1/N=C/c1cc([N+](=O)[O-])ccc1O` gave IL-1B inflam inh -13, DT40 TDP1 no CPT inconclusive, HT1080 IDH1KD tx -2%, HT1080-NT tox 3%, 12-LOX inh -26% and DT40 TDP1 CPT 23µM*.
Screening COc1ccc2nc(C[C@@H]3C[C@@H](C(C)C)[C@H](CN)C=C3C)[nH]c2c1 returned 12-LOX inh 25%[176 µM].
Screening Cc1ccc(CC(=O)N(C)CC(=O)Nc2ccc(N3CCOCC3)cc2)cc1C returned IL-1B inflam inh 2, DT40 TDP1 no CPT -20%, HT1080 IDH1KD tx 3%, HT1080-NT tox -2%, 12-LOX inh -11% and DT40 TDP1 CPT 13µM*.
CCN(CC)c1ccc(NC(=O)CSc2n[nH]c(-c3ccco3)n2)cc1 was read as IL-1B inflam inh 7, DT40 TDP1 no CPT 23µM*, HT1080 IDH1KD tx 2%, HT1080-NT tox 0%, 12-LOX inh inconclusive and DT40 TDP1 CPT inconclusive.
For CC(C)c1noc(C(C)Nc2ccc3oc(C4CC4)nc3c2)n1 (stereo not drawn) the results were 12-LOX inh -1%.
NN/C(=C\[N+](=O)[O-])Nc1ccccc1 was read as IL-1B inflam inh 14, DT40 TDP1 no CPT 21µM*, HT1080 IDH1KD tx 2%, HT1080-NT tox -2%, 12-LOX inh -16% and DT40 TDP1 CPT inconclusive.
O=C(O)COc1ccccc1/C=N/NC(=O)c1cc(-c2ccccc2)nc2ccccc12 was read as IL-1B inflam inh 0, DT40 TDP1 no CPT -28%, HT1080 IDH1KD tx 1%, HT1080-NT tox 4%, 12-LOX inh -83% and DT40 TDP1 CPT -27%.
Screening O=C(N=Nc1c(O)[nH]c2ccccc12)c1ccc(CN2CCOCC2)cc1 returned IL-1B inflam inh -21, DT40 TDP1 no CPT inconclusive, HT1080 IDH1KD tx 3%, HT1080-NT tox 1%, 12-LOX inh -3% and DT40 TDP1 CPT -27%.
For COc1ccc(C2C(O)C(c3c[nH]c4ccccc34)=NN2C(=O)CCl)cc1 (stereo not drawn) the results were IL-1B inflam inh -99*, DT40 TDP1 no CPT 0.58µM*, HT1080 IDH1KD tx 0.65µM*, HT1080-NT tox 0.46µM*, 12-LOX inh inconclusive and DT40 TDP1 CPT 0.33µM*.
Screening CC(C)C(=O)Nc1c(C(=O)N2CCN(c3ncccn3)CC2)oc2ccccc12 returned IL-1B inflam inh -11, DT40 TDP1 no CPT -11%, HT1080 IDH1KD tx 1%, HT1080-NT tox 29%, 12-LOX inh 4% and DT40 TDP1 CPT -23%.
Screening COc1ccc(CNC(=O)C(c2ccncc2)N(C(=O)Cc2cccs2)c2ccccc2)cc1 (stereo not drawn) returned IL-1B inflam inh 2, DT40 TDP1 no CPT inconclusive, HT1080 IDH1KD tx 5%, HT1080-NT tox 5%, 12-LOX inh 18% and DT40 TDP1 CPT inconclusive.
For Nc1c2c(nc3sc4c(c13)CCCC4)-c1ccccc1CC2 the results were IL-1B inflam inh -88*, DT40 TDP1 no CPT inconclusive, HT1080 IDH1KD tx 18µM*, HT1080-NT tox inconclusive, 12-LOX inh 53% and DT40 TDP1 CPT -20%.
COc1ccc(NS(=O)(=O)c2cccc(-c3n[nH]c(=S)n3Cc3ccccc3)c2)cc1 was read as IL-1B inflam inh 38, DT40 TDP1 no CPT inconclusive, HT1080 IDH1KD tx -12%, HT1080-NT tox 0%, 12-LOX inh 32µM* and DT40 TDP1 CPT 10%.
`CCc1ccccc1Nc1nn2c(=O)c3ccc(C(=O)NCc4ccccc4OC)cc3nc2s1` gave DT40 TDP1 no CPT inconclusive, 12-LOX inh -19% and DT40 TDP1 CPT 12µM*.
Screening O=C(N[C@H]1CO[C@H]2[C@@H]1OC[C@@H]2n1nnnc1Oc1ccc(-n2cncn2)cc1)C1CCCCC1 returned 12-LOX inh 42%.
Screening CC1CCCN(c2nc(-c3ccccc3O)nc3ccccc23)C1 (stereo not drawn) returned DT40 TDP1 no CPT inconclusive, 12-LOX inh -24% and DT40 TDP1 CPT -30%.
`COc1ccc(/C=C/c2sc3ccccc3[n+]2CCCCI)cc1OC` gave DT40 TDP1 no CPT 13µM* and DT40 TDP1 CPT 7.9µM*.
For CCn1c(SCC(=O)Nc2ccc(F)cc2F)nnc1C(C)NC(=O)c1ccco1 (stereo not drawn) the results were 12-LOX inh 28%.
Screening CCOc1ccc(/C=C2\CCC(C3CCCC3)C2=O)cc1OC (stereo not drawn) returned IL-1B inflam inh -16, DT40 TDP1 no CPT inconclusive, HT1080 IDH1KD tx 0%, HT1080-NT tox 15%, 12-LOX inh -20% and DT40 TDP1 CPT inconclusive.
For Cc1ccccc1-c1nc(NCCN(C)C)nc2ccsc12 the results were IL-1B inflam inh -22, DT40 TDP1 no CPT inconclusive, HT1080 IDH1KD tx 8%, HT1080-NT tox inconclusive, 12-LOX inh 26% and DT40 TDP1 CPT -21%.
For CN(C)CCNC(=O)C(=O)Nc1ccc2c(c1)N(S(=O)(=O)c1cccs1)CCC2 the results were IL-1B inflam inh -29, DT40 TDP1 no CPT 7.3µM*, HT1080 IDH1KD tx inconclusive, HT1080-NT tox -24%, 12-LOX inh inconclusive and DT40 TDP1 CPT 16µM*.

Screens from PubChem.
